Experimental data from PubChem BioAssay (EPA / NIEHS).
Activity calls are given as the source filed them. Rule for the calls: active = hit-call score of the fitted dose curve at least 0.9, where 1 is the maximum; inactive = score below 0.9.

target: Signal transducer and activator of transcription 3 (Homo sapiens) (UniProt P40763); experiment: ATG_STAT3_CIS: Attagene CIS-FACTORIAL HepG2 Assay for human Signal Transducer and Activator of Transcription 3 (STAT3) (AID 2282963); settings: HepG2, Attagene cis-factorial STAT3 reporter transcription; actives raise or lower the signal
Sequence (P40763 whole entry, looked up): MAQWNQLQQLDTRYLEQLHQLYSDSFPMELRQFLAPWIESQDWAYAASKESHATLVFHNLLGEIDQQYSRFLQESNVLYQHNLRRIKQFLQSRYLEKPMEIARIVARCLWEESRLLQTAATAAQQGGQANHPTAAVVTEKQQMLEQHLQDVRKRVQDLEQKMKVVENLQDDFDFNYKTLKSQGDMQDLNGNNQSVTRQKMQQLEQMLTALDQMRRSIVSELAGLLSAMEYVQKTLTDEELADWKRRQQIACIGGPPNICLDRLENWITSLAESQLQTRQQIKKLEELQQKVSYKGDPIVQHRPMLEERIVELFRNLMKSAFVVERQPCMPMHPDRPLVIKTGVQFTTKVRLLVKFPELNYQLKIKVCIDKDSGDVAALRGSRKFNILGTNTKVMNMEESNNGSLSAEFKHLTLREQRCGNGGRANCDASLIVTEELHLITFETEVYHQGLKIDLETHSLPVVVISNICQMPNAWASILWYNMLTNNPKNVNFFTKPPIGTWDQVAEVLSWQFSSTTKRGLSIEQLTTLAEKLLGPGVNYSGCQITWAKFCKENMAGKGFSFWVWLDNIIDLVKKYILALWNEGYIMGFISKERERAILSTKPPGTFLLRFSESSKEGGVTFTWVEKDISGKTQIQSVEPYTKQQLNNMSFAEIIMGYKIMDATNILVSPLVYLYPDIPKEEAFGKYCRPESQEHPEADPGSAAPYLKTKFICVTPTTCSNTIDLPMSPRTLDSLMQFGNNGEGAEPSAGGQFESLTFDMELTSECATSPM
Method in brief: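 Values derive from bidirectional fits relative to DMSO of reporter mRNA levels, measured by RT-PCR with capillary electrophoresis, in HepG2 cells carrying transiently transfected cis-regulated reporter units and exposed 24 h.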

Structure (SMILES)	outcome	AC50
COc1ccc(C(=O)Nc2nc3ccccc3c(NCc3ccccc3)c2C#N)cc1	inactive	
CN(C)C(=O)NC1(c2ccccc2)CCN(CCC[C@]2(c3ccc(Cl)c(Cl)c3)CCCN(C(=O)c3ccccc3)C2)CC1		4.4 µM (active)
CC(C)COC(=O)CCCCC(=O)OCC(C)C	inactive	
CC(C)c1cccc(C(C)C)c1	inactive	
Cc1cc(SC2=C(O)C[C@@](CCc3ccc(N)cc3)(C(C)C)OC2=O)c(C(C)(C)C)cc1CO	inactive	
Oc1ccccc1O	inactive	
O=C1O[C@H]([C@H](O)CO)C(O)=C1O	inactive	
CN(C)C(=O)NC1(c2ccccc2)CCN(CC[C@@]2(c3ccc(F)c(F)c3)CN(C(=O)c3ccccc3)CCO2)CC1	inactive	
C=CCCCCCCCCCCCC	inactive	
O=C(NS(=O)(=O)/C=C/c1cccs1)c1ccc(F)cc1Br	inactive	
CC1(C)C(=O)NC(=O)N1CO	inactive	
CCC(C)N(C)C(=O)c1cc2ccccc2c(-c2ccccc2Cl)n1 (configuration not stated)	inactive	
CC(C)NCC(O)c1ccc(O)c(O)c1 (configuration not stated)	inactive	
O=C1CCCCC1	inactive	
O=C(O)c1[nH]n(-c2ccc(S(=O)(=O)O)cc2)c(=O)c1N=Nc1ccc(S(=O)(=O)O)cc1	inactive	
CCCC[C@H]1CN(CC2CCOCC2)C(=O)OC12CCN(C1(C)CCN(C(=O)c3c(C)ncnc3C)CC1)CC2	inactive	
NC=O	inactive	
CCCCCCCC(=O)OC	inactive	
Cc1ccc(-c2cc(C(F)(F)F)nn2-c2ccc(S(N)(=O)=O)cc2)cc1	inactive	
CC(COCC(C)OC(=O)c1ccccc1)OC(=O)c1ccccc1 (configuration not stated)	inactive	
CCc1nc(N)nc(N)c1-c1ccc(Cl)cc1	inactive	
NC(=Nc1ccccc1)Nc1ccccc1	inactive	
Oc1ccc(O)cc1	inactive	
CCCCCCC(C=O)=Cc1ccccc1	inactive	
CSc1ccc(Oc2ccc(S(N)(=O)=O)cc2CN(C)C)cc1C	inactive	
CS(=O)(=O)c1ccc([C@@H](C[C@H]2CCC(=O)C2)C(=O)Nc2cnccn2)cc1Cl	inactive	
CN(C)CCCN(C)CCCN(C)C	inactive	
O=C(Oc1ccccc1)c1cccc(C(=O)Oc2ccccc2)c1	inactive	
COC(=O)CCC(=O)OC	inactive	

system: not listed separately; experiment: ATG_TA_CIS: Attagene CIS-FACTORIAL HepG2 Assay for human TA Basal Promoter (AID 2282964); settings: HepG2 Attagene CIS-factorial TA basal promoter reporter; actives raise or lower the signal
Method in brief: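 Multiplexed mRNA reporter assay, HepG2, 24 h. Reporter cDNA amplified, 6-FAM primer-extended, HpaI-cut, CE-sized; DMSO = negative control and baseline.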

Structure (SMILES)	outcome	AC50
COc1ccc(C(=O)Nc2nc3ccccc3c(NCc3ccccc3)c2C#N)cc1	inactive	
CN(C)C(=O)NC1(c2ccccc2)CCN(CCC[C@]2(c3ccc(Cl)c(Cl)c3)CCCN(C(=O)c3ccccc3)C2)CC1	inactive	
CC(C)COC(=O)CCCCC(=O)OCC(C)C	inactive	
CC(C)c1cccc(C(C)C)c1	inactive	
Cc1cc(SC2=C(O)C[C@@](CCc3ccc(N)cc3)(C(C)C)OC2=O)c(C(C)(C)C)cc1CO	inactive	
Oc1ccccc1O	inactive	
O=C1O[C@H]([C@H](O)CO)C(O)=C1O	inactive	
CN(C)C(=O)NC1(c2ccccc2)CCN(CC[C@@]2(c3ccc(F)c(F)c3)CN(C(=O)c3ccccc3)CCO2)CC1	inactive	
C=CCCCCCCCCCCCC	inactive	
O=C(NS(=O)(=O)/C=C/c1cccs1)c1ccc(F)cc1Br	inactive	
CC1(C)C(=O)NC(=O)N1CO	inactive	
CCC(C)N(C)C(=O)c1cc2ccccc2c(-c2ccccc2Cl)n1 (configuration not stated)		44.3 µM (active)
CC(C)NCC(O)c1ccc(O)c(O)c1 (configuration not stated)	inactive	
O=C1CCCCC1	inactive	
O=C(O)c1[nH]n(-c2ccc(S(=O)(=O)O)cc2)c(=O)c1N=Nc1ccc(S(=O)(=O)O)cc1	inactive	
CCCC[C@H]1CN(CC2CCOCC2)C(=O)OC12CCN(C1(C)CCN(C(=O)c3c(C)ncnc3C)CC1)CC2	inactive	
NC=O	inactive	
CCCCCCCC(=O)OC	inactive	
Cc1ccc(-c2cc(C(F)(F)F)nn2-c2ccc(S(N)(=O)=O)cc2)cc1	inactive	
CC(COCC(C)OC(=O)c1ccccc1)OC(=O)c1ccccc1 (configuration not stated)	inactive	
CCc1nc(N)nc(N)c1-c1ccc(Cl)cc1		100 µM (active)
NC(=Nc1ccccc1)Nc1ccccc1	inactive	
Oc1ccc(O)cc1	inactive	
CCCCCCC(C=O)=Cc1ccccc1	inactive	
CSc1ccc(Oc2ccc(S(N)(=O)=O)cc2CN(C)C)cc1C	inactive	
CS(=O)(=O)c1ccc([C@@H](C[C@H]2CCC(=O)C2)C(=O)Nc2cnccn2)cc1Cl	inactive	
CN(C)CCCN(C)CCCN(C)C	inactive	
O=C(Oc1ccccc1)c1cccc(C(=O)Oc2ccccc2)c1	inactive	
COC(=O)CCC(=O)OC	inactive	

system: not listed separately; experiment: ATG_TCF_b_cat_CIS: Attagene CIS-FACTORIAL HepG2 Assay for human T-Cell-Factor with beta-catenin (TCF/b-cat) (AID 2282965); settings: HepG2 TCF/beta-catenin cis-reporter transcription, actives raise or lower the signal
Method in brief: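 HepG2, transient MRTU transfection, cis-element-driven reporters (endogenous TFs). 24 h compound exposure. Readout: reporter mRNA by RT-PCR + 6-FAM primer extension, HpaI digest, capillary electrophoresis. Gain/loss fit vs DMSO baseline.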

Structure (SMILES)	outcome	AC50
COc1ccc(C(=O)Nc2nc3ccccc3c(NCc3ccccc3)c2C#N)cc1	inactive	
CN(C)C(=O)NC1(c2ccccc2)CCN(CCC[C@]2(c3ccc(Cl)c(Cl)c3)CCCN(C(=O)c3ccccc3)C2)CC1	inactive	
CC(C)COC(=O)CCCCC(=O)OCC(C)C	inactive	
CC(C)c1cccc(C(C)C)c1	inactive	
Cc1cc(SC2=C(O)C[C@@](CCc3ccc(N)cc3)(C(C)C)OC2=O)c(C(C)(C)C)cc1CO	inactive	
Oc1ccccc1O	inactive	
O=C1O[C@H]([C@H](O)CO)C(O)=C1O	inactive	
CN(C)C(=O)NC1(c2ccccc2)CCN(CC[C@@]2(c3ccc(F)c(F)c3)CN(C(=O)c3ccccc3)CCO2)CC1		100 µM (active)
C=CCCCCCCCCCCCC	inactive	
O=C(NS(=O)(=O)/C=C/c1cccs1)c1ccc(F)cc1Br		11.4 µM (active)
CC1(C)C(=O)NC(=O)N1CO	inactive	
CCC(C)N(C)C(=O)c1cc2ccccc2c(-c2ccccc2Cl)n1 (configuration not stated)		41.7 µM (active)
CC(C)NCC(O)c1ccc(O)c(O)c1 (configuration not stated)	inactive	
O=C1CCCCC1	inactive	
O=C(O)c1[nH]n(-c2ccc(S(=O)(=O)O)cc2)c(=O)c1N=Nc1ccc(S(=O)(=O)O)cc1	inactive	
CCCC[C@H]1CN(CC2CCOCC2)C(=O)OC12CCN(C1(C)CCN(C(=O)c3c(C)ncnc3C)CC1)CC2	inactive	
NC=O	inactive	
CCCCCCCC(=O)OC	inactive	
Cc1ccc(-c2cc(C(F)(F)F)nn2-c2ccc(S(N)(=O)=O)cc2)cc1	inactive	
CC(COCC(C)OC(=O)c1ccccc1)OC(=O)c1ccccc1 (configuration not stated)	inactive	
CCc1nc(N)nc(N)c1-c1ccc(Cl)cc1		60.1 µM (active)
NC(=Nc1ccccc1)Nc1ccccc1		6.54 µM (active)
Oc1ccc(O)cc1	inactive	
CCCCCCC(C=O)=Cc1ccccc1	inactive	
CSc1ccc(Oc2ccc(S(N)(=O)=O)cc2CN(C)C)cc1C		55 µM (active)
CS(=O)(=O)c1ccc([C@@H](C[C@H]2CCC(=O)C2)C(=O)Nc2cnccn2)cc1Cl	inactive	
CN(C)CCCN(C)CCCN(C)C	inactive	
O=C(Oc1ccccc1)c1cccc(C(=O)Oc2ccccc2)c1	inactive	
COC(=O)CCC(=O)OC	inactive	
